Data from PubChem BioAssay (EPA / NIEHS).
Activity calls are given as the source filed them. The calls were made as follows: active = hit-call score of the fitted dose curve at least 0.9, where 1 is the maximum; inactive = score below 0.9.

Experiments:
[1] = read-out: Thrombomodulin, THBD (gene 7056); assay: BSK_CASM3C_Thrombomodulin: BioMAP Diversity Plus: CASM3C Assay for Thrombomodulin Biomarker Activity (AID 2283051); conditions: primary human coronary artery smooth muscle cells; actives raise or lower the signal;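 also: thrombomodulin protein level measured by ELISA 24 h after dosing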
[2] = read-out: Tissue Factor, F3 (gene 2152); assay: BSK_CASM3C_TissueFactor: BioMAP Diversity Plus: CASM3C Assay for Tissue Factor Biomarker Activity (AID 2283052); conditions: primary human coronary artery smooth muscle cells; actives raise or lower the signal;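 also: cell surface tissue factor protein level read by ELISA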
[3] = read-out: Interferon-gamma inducible Protein 10 (IP10), CXCL10 (gene 3627); assay: BSK_hDFCGF_IP10: BioMAP Diversity Plus: hDFCGF Assay for Interferon-gamma inducible Protein 10 (IP10) Biomarker Activity (AID 2283053); conditions: primary human foreskin fibroblasts; actives raise or lower the signal
Outline: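 IP-10 levels, quantified by ELISA, are taken from human foreskin fibroblast cultures 24 h after chemical treatment, with DMSO serving as negative control and baseline for bidirectional analysis.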

[4] = read-out: Urokinase-type plasminogen activator receptor (uPAR), PLAUR (gene 5329); assay: BSK_CASM3C_uPAR: BioMAP Diversity Plus: CASM3C Assay for Urokinase-type plasminogen activator receptor (uPAR) Biomarker Activity (AID 2283054); conditions: primary human coronary artery smooth muscle cells; actives raise or lower the signal;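 also: cell-surface uPAR protein level quantified by ELISA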
[5] = read-out: Vascular cell adhesion molecule 1 (VCAM1), VCAM1 (gene 7412); assay: BSK_CASM3C_VCAM1: BioMAP Diversity Plus: CASM3C Assay for Vascular cell adhesion molecule 1 (VCAM1) Biomarker Activity (AID 2283055); conditions: primary human coronary artery smooth muscle cells; actives raise or lower the signal;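 also: VCAM-1 protein level quantified by ELISA on the cells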
[6] = read-out: Collagen III, COL3A1 (gene 1281); assay: BSK_hDFCGF_CollagenIII: BioMAP Diversity Plus: hDFCGF Assay for Collagen III Biomarker Activity (AID 2283056); conditions: primary human foreskin fibroblasts; actives raise or lower the signal
Outline: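 Human foreskin primary fibroblasts were exposed to test chemicals for 24 h, after which collagen III was quantified by ELISA. Activity was fitted bidirectionally against DMSO as negative control and baseline.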

[7] = read-out: Epidermal growth factor receptor (EGFR), EGFR (gene 1956); assay: BSK_hDFCGF_EGFR: BioMAP Diversity Plus: hDFCGF Assay for Epidermal growth factor receptor (EGFR) Biomarker Activity (AID 2283057); conditions: primary human foreskin fibroblasts; actives raise or lower the signal
Outline: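 Measured by ELISA: EGFR levels on primary human foreskin fibroblasts 24 h after chemical treatment, analysed relative to DMSO with bidirectional fitting.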

[8] = read-out: Interleukin-8 (IL8), CXCL8 (gene 3576); assay: BSK_hDFCGF_IL8: BioMAP Diversity Plus: hDFCGF Assay for Interleukin-8 (IL8) Biomarker Activity (AID 2283058); conditions: primary human foreskin fibroblasts; actives raise or lower the signal
Outline: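 hDFCGF human dermal fibroblasts; 24 h chemical exposure; IL-8 by ELISA; bidirectional curve fit vs DMSO baseline; gain or loss of signal scored.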

[9] = BSK_hDFCGF_Proliferation: Cell Proliferation Assessment in the BioMAP Diversity Plus: hDFCGF Assay (AID 2283059); conditions: primary human foreskin fibroblasts;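 also: curves fitted for both rise and fall of signal versus DMSO baseline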
Outline: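 Primary human foreskin fibroblasts, sub-confluent; […]; 10% TCA fix, 0.1% SRB stain, A560 total protein. Gain/loss fitted bidirectionally vs DMSO control.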

[10] = read-out: Macrophage colony-stimulating factor (MCSF), CSF1 (gene 1435); assay: BSK_hDFCGF_MCSF: BioMAP Diversity Plus: hDFCGF Assay for Macrophage colony-stimulating factor (MCSF) Biomarker Activity (AID 2283060); conditions: primary human foreskin fibroblasts; actives raise or lower the signal
Outline: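 Human foreskin primary fibroblasts were treated with test chemical for 24 h, and M-CSF was then measured by ELISA. Data were fitted bidirectionally against DMSO as the negative control and activity baseline.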

Row | Compound | outcome [1] | outcome [2] | outcome [3] | outcome [4] | outcome [5] | outcome [6] | outcome [7] | outcome [8] | AC50 [9] | outcome [10] | AC50 [1] | AC50 [3] | AC50 [6] | outcome [9] | AC50 [4] | AC50 [5] | AC50 [7] | AC50 [8] | AC50 [10]
1 | CC1(C)CCC(=Cc2ccc(Cl)cc2)C1(O)Cn1cncn1 (stereo not drawn) | inactive | inactive | inactive | inactive | inactive | inactive | inactive | inactive | 1.31 µM (active) | inactive | – | – | – | – | – | – | – | – | –
2 | CCN(CC)C(=O)C(C)Oc1cccc2ccccc12 (stereo not drawn) | – | inactive | – | inactive | inactive | – | inactive | inactive | – | inactive | 0.148 µM (active) | 3.97 µM (active) | 0.148 µM (active) | inactive | – | – | – | – | –
3 | CS(=O)(=O)c1cc(C(F)(F)F)ccc1C(=O)c1cnoc1C1CC1 | inactive | inactive | inactive | inactive | inactive | inactive | inactive | inactive | – | inactive | – | – | – | inactive | – | – | – | – | –
4 | CCCCOCN(C(=O)CCl)c1c(CC)cccc1CC | – | inactive | – | – | – | – | – | – | 15.2 µM (active) | – | 5.46 µM (active) | 24.6 µM (active) | 12.2 µM (active) | – | 29.3 µM (active) | 24.2 µM (active) | 33.3 µM (active) | 31.4 µM (active) | 16.5 µM (active)
5 | CCC(C)n1c(=O)[nH]c(C)c(Br)c1=O (stereo not drawn) | inactive | inactive | inactive | inactive | inactive | inactive | inactive | inactive | – | inactive | – | – | – | inactive | – | – | – | – | –
6 | Nc1c(Cl)c(Cl)nc(C(=O)O)c1Cl | inactive | inactive | inactive | inactive | inactive | inactive | inactive | inactive | – | inactive | – | – | – | inactive | – | – | – | – | –
7 | COc1ccc(-c2ccccc2)cc1NNC(=O)OC(C)C | inactive | inactive | inactive | inactive | inactive | inactive | inactive | inactive | – | inactive | – | – | – | inactive | – | – | – | – | –
8 | Cn1c(-c2ccccc2)cc(-c2ccccc2)[n+]1C | inactive | inactive | inactive | inactive | inactive | – | inactive | inactive | 5.37 µM (active) | – | – | – | 10.1 µM (active) | – | – | – | – | – | 5.47 µM (active)
9 | O=P(O)(O)CCCl | inactive | inactive | inactive | inactive | inactive | inactive | inactive | inactive | – | inactive | – | – | – | inactive | – | – | – | – | –
10 | COC(=O)c1c(C(F)F)nc(C(F)(F)F)c(C2=NCCS2)c1CC(C)C | – | inactive | – | inactive | inactive | inactive | inactive | inactive | – | inactive | 18 µM (active) | 6.09 µM (active) | – | inactive | – | – | – | – | –
11 | CN/C(=N\[N+](=O)[O-])NCc1cnc(Cl)s1 | inactive | inactive | inactive | inactive | inactive | inactive | inactive | inactive | – | inactive | – | – | – | inactive | – | – | – | – | –
12 | CO/N=C(/C1=NOCCO1)c1ccccc1Oc1ncnc(Oc2ccccc2Cl)c1F | inactive | inactive | inactive | inactive | inactive | inactive | inactive | inactive | 26.7 µM (active) | inactive | – | – | – | – | – | – | – | – | –
13 | COc1cc(Cl)c(OC)cc1Cl | inactive | inactive | inactive | inactive | inactive | inactive | inactive | inactive | – | inactive | – | – | – | inactive | – | – | – | – | –
14 | CC1(C)C(C(=O)OC(C#N)c2cccc(Oc3ccccc3)c2)C1(C)C (stereo not drawn) | – | inactive | inactive | inactive | inactive | inactive | inactive | inactive | 8.2 µM (active) | inactive | 16 µM (active) | – | – | – | – | – | – | – | –
15 | COCc1cnc(C2=NC(C)(C(C)C)C(=O)N2)c(C(=O)O)c1 (stereo not drawn) | inactive | inactive | inactive | inactive | inactive | inactive | inactive | inactive | – | inactive | – | – | – | inactive | – | – | – | – | –
16 | CC(C)Oc1cccc(NC(=O)c2ccccc2C(F)(F)F)c1 | inactive | inactive | inactive | inactive | inactive | inactive | inactive | inactive | 27.5 µM (active) | inactive | – | – | – | – | – | – | – | – | –

Row | Compound | outcome [1] | outcome [2] | outcome [3] | outcome [4] | outcome [5] | outcome [6] | outcome [7] | outcome [8] | AC50 [9] | outcome [10] | AC50 [1] | AC50 [3] | AC50 [6] | outcome [9] | AC50 [4] | AC50 [5] | AC50 [7] | AC50 [8] | AC50 [10]
17 | CC(C)C1(C)N=C(c2ncccc2C(=O)O)NC1=O (stereo not drawn) | inactive | inactive | inactive | inactive | inactive | inactive | inactive | inactive | – | inactive | – | – | – | inactive | – | – | – | – | –
18 | Clc1cccc(C(Cl)(Cl)Cl)n1 | inactive | inactive | – | inactive | inactive | inactive | inactive | inactive | – | inactive | – | 29.8 µM (active) | – | inactive | – | – | – | – | –
19 | O=c1n(Cl)c(=O)n(Cl)c(=O)n1Cl | – | inactive | – | inactive | inactive | inactive | inactive | inactive | – | inactive | 12.7 µM (active) | 20 µM (active) | – | inactive | – | – | – | – | –
20 | CCCN(CC)CC1COC2(CCC(C(C)(C)C)CC2)O1 (stereo not drawn) | inactive | inactive | – | inactive | inactive | – | inactive | inactive | 5.6 µM (active) | inactive | – | 1.98 µM (active) | 1.25 µM (active) | – | – | – | – | – | –
21 | N#CN=C1SCCN1Cc1ccc(Cl)nc1 | inactive | inactive | inactive | inactive | inactive | inactive | inactive | inactive | – | inactive | – | – | – | inactive | – | – | – | – | –
22 | CCOC(=O)C(C)OC(=O)c1cc(Oc2ccc(C(F)(F)F)cc2Cl)ccc1[N+](=O)[O-] (stereo not drawn) | inactive | inactive | inactive | inactive | inactive | – | inactive | inactive | – | – | – | – | 6.41 µM (active) | inactive | – | – | – | – | 8.12 µM (active)
23 | COC(=O)NC(=S)Nc1ccccc1NC(=S)NC(=O)OC | inactive | inactive | inactive | inactive | inactive | inactive | inactive | inactive | 29.8 µM (active) | inactive | – | – | – | – | – | – | – | – | –
24 | Cc1c(COC(=O)[C@@H]2[C@H](/C=C(\Cl)C(F)(F)F)C2(C)C)cccc1-c1ccccc1 | – | inactive | inactive | inactive | inactive | inactive | inactive | inactive | 16.9 µM (active) | – | 18.1 µM (active) | – | – | – | – | – | – | – | 3.97 µM (active)
25 | CNC(=O)Oc1cccc2ccccc12 | inactive | inactive | inactive | inactive | inactive | inactive | inactive | inactive | 13.9 µM (active) | – | – | – | – | – | – | – | – | – | 29.7 µM (active)
26 | N#Cc1c[nH]cc1-c1cccc2c1OC(F)(F)O2 | – | inactive | inactive | inactive | inactive | inactive | inactive | inactive | – | – | 22.7 µM (active) | – | – | – | – | – | – | – | 8.88 µM (active)
27 | C=CCOC(=O)C(C)(C)OC(=O)c1cc(-n2c(=O)cc(C(F)(F)F)n(C)c2=O)ccc1Cl | inactive | inactive | – | – | inactive | inactive | – | inactive | – | – | – | 1.2 µM (active) | – | inactive | 0.984 µM (active) | – | 0.98 µM (active) | – | 1.88 µM (active)
28 | O=C(Nc1ccccc1-c1ccc(Cl)cc1)c1cccnc1Cl | inactive | inactive | inactive | inactive | inactive | inactive | inactive | inactive | – | inactive | – | – | – | inactive | – | – | – | – | –
29 | Cc1ccc(N=CN(C)C=Nc2ccc(C)cc2C)c(C)c1 | – | inactive | – | inactive | inactive | – | inactive | – | 14 µM (active) | – | 31.6 µM (active) | 29.1 µM (active) | 13.3 µM (active) | – | – | – | – | 36.1 µM (active) | 15.2 µM (active)
30 | CCOP(=S)(OCC)Oc1nc(Cl)n(C(C)C)n1 | inactive | inactive | – | inactive | inactive | inactive | inactive | inactive | – | inactive | – | 26.7 µM (active) | – | inactive | – | – | – | – | –
31 | Nc1cnn(-c2ccccc2)c(=O)c1Cl | inactive | inactive | inactive | inactive | inactive | inactive | inactive | inactive | – | inactive | – | – | – | inactive | – | – | – | – | –
32 | CC(C)(C)C(=O)C(Oc1ccc(Cl)cc1)n1cncn1 (stereo not drawn) | inactive | inactive | inactive | inactive | inactive | inactive | inactive | inactive | – | inactive | – | – | – | – | – | – | – | – | –
